Data published in PubChem BioAssay (EPA / NIEHS).
Values joined by “and” are separate entries in the source; they are usually repeats but may differ in a detail not shown here. Equal entries are not always repeated. Where a structure was tested more than once in an assay, its records may differ in their call. Active and inactive are the calls of the source. How the source made its calls: active means hit-call score of the fitted dose curve at least 0.9, where 1 is the maximum; inactive means score below 0.9.

Test: ATG_NRF2_ARE_CIS: Attagene CIS-FACTORIAL HepG2 Assay for human Nuclear Factor Erythroid 2 Related Factor 2 (NFR2) response to Antioxidant Response Elements (ARE) (AID 2282992)
Conditions: HepG2 Attagene ARE/NRF2 reporter, transcription factor activity; actives raise or lower the signal
Protocol: ATG_CIS is a cell-based, multiplexed-readout assay that uses HepG2, a human liver cell line, with measurements taken at 24 hours after chemical dosing in a 24-well plate.ATG_NRF2_ARE_CIS is one of 52 assay component(s) measured or calculated from the ATG_CIS assay. It is designed to make measurements of mRNA induction, a form of inducible reporter, as detected with fluorescence intensity signals by Reverse transcription polymerase chain reaction (RT-PCR) and Capillary electrophoresis technology.Data from the assay component ATG_NRF2_ARE_CIS was analyzed into 1 assay endpoint. This assay endpoint, ATG_NRF2_ARE_CIS, was analyzed with bidirectional fitting relative to DMSO as the negative control and baseline of activity. Using a type of inducible reporter, measures of mRNA for gain or loss-of-signal activity can be used to understand the reporter gene at the transcription factor-level as they relate to the gene NFE2L2. Furthermore, this assay endpoint can be referred to as a primary readout, because this assay has produced multiple assay endpoints where this one serves a reporter gene function. To generalize the intended target to other relatable targets, this assay endpoint is annotated to the dna binding intended target family, where the subfamily is basic leucine zipper.
Human liver HepG2 cells are transiently transfected with multiple reporter transcription units (MRTUs) in 6-well plates using FuGene 6 reagent (Roche; 3 ml FuGene/1 mg DNA). The MRTU constructs are regulated by a cis-regulating element (promoter). […] A major difference between the CIS and TRANS system is that in CIS activities of endogenous TFs are measured, whereas the TRANS assay evaluates changes in activities of exogenous, chimeric NR-Gal4 proteins. […] At the end of 24 hour incubation, total RNA was isolated using TriZol reagent (Invitrogen). The isolated RNA is then reverse-transcribed using oligo(dT) primer and Mo-MLV reverse transcriptase (Invitrogen) with DNAse I (Ambion) treatment for 30 min. The one-tenth of the produced cDNA was amplified by PCR using Taq DNA polymerase (Invitrogen) and two reporter sequence-specific primers. The PCR products were fluorescently labeled by primer extension with 6-arboxyfluorescein (6-FAM) 5'-labeled reporter sequence-specific primer (2 min at 95 C, 20 s at 68 C and 10 min at 72 C) and these products were digested with 5U of HpaI (New England Biolabs) for 2h at 37 C. The fragments were purified using Qiaquick PCR columns (Qiagen), analyzed on an ABI 3130xL genetic analyzer (Applied Biosystems) with peak positions identified by using a set of X-rhodamine (ROX)-labeled MapMarker1000 molecular weight standards (BioVentures). The raw capillary electrophoresis data was processed using Attagraph software (Attagene).

Compound	outcome	AC50
CCCSC(=O)N(CCC)CCC	inactive	
CCCCOC(=O)c1ccccc1C(=O)OCc1ccccc1		48.3 µM (active)
ClCCOCCCl	inactive	
O=C1CCCO1	inactive	
c1ccc(N=Nc2ccccc2)cc1		61.2 µM (active)
C1=Cc2cccc3cccc1c23	inactive	
ClC1=C(Cl)C2(Cl)C3C(Cl)C=CC3C1(Cl)C2(Cl)Cl (stereo not given)	inactive	
CC(C)N(Cc1ccccc1)C(=O)C(C)(C)C	inactive	
CCC[CH2][Sn]([Cl])([CH2]CCC)[CH2]CCC		0.281 µM (active)
Cn1cc(-c2ccccc2)c(=O)c(-c2cccc(C(F)(F)F)c2)c1		44.2 µM (active)
c1ccc2c(c1)oc1ccccc12	inactive	
CCCCC(CC)COC(=O)c1ccc(C(=O)OCC(CC)CCCC)c(C(=O)OCC(CC)CCCC)c1 (stereo not given)	inactive	
O=P(OCCCl)(OCCCl)OCCCl	inactive	
Cc1ccc([N+](=O)[O-])cc1	inactive	
CCCCCCCCCCCCCN1CC(C)OC(C)C1 (stereo not given)		47 µM (active)
CCCCCCCCOC(=O)c1ccc(C(=O)OCCCCCCCC)c(C(=O)OCCCCCCCC)c1	inactive	
Cc1ccc(N=C=O)cc1N=C=O	inactive	
CN(C)C(=O)Nc1ccc(Cl)cc1	inactive	
CN(C)c1ccccc1	inactive	
ClC1=C(Cl)[C@]2(Cl)[C@H]3[C@H]([C@@H]4C=C[C@H]3C4)[C@@]1(Cl)C2(Cl)Cl		50.5 µM (active)

Compound	outcome	AC50
C[N+](C)(C)CC1CO1 (stereo not given)	inactive	
COP(=S)(OC)SCN1C(=O)c2ccccc2C1=O	inactive	
Nc1ccc(Cl)cc1N		5.68 µM (active)
CCOC(=O)[C@]1(c2ccccc2)Oc2ccccc2[C@@H]1N		34.7 µM (active)
C[C@]12C=CC3=C4CCC(=O)C=C4CC[C@H]3[C@@H]1CC[C@@H]2O	inactive	17.5 µM (active) and 11.3 µM (active)
N#CC(Br)(Br)C(N)=O		100 µM (active)
CC(C)(O)c1cnn2c(-c3ccc(F)c(-c4c(F)cccc4C#N)c3)cnc2n1		19.8 µM (active)
CC(C)(C)OOC(=O)c1ccccc1		79.5 µM (active)
CS(=O)(=O)NC(=O)c1cc(Oc2ccc(C(F)(F)F)cc2Cl)ccc1[N+](=O)[O-]	inactive	
OCCCBr	inactive	
c1ccc2c(c1)-c1cccc3cccc-2c13	inactive	
CCN(CC)CCO	inactive	
CCOc1cccc(C2(N3CCN(c4ccccc4)CC3)CCC(C)CC2)c1 (stereo not given)	inactive	
O=Cc1ccco1	inactive	
Nc1ccc([N+](=O)[O-])cc1	inactive	
Oc1ccc2ccc3cccc4ccc1c2c34	inactive	
[O-][Cl+]O	inactive	
Cc1cccc(N)c1N		21.6 µM (active)
N#CC(Br)Br		74.8 µM (active)
